Screening data: PubChem BioAssay, several laboratories
Compounds with a hit are over-represented: about 2.2% of the library has one in this group of screens.
aSyn UTR inh – 5' untranslated region of α-synuclein, MLPCN primary screen; alpha-synuclein 5'UTR reporter, inhibitor activity; inhibition, % (tested at 7.5 µM); hit rate 0.82% among 300,000; AID 1813; in the data active = inhibition above about 60%;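 note: H4 neuroglioblastoma cells stably carrying SNCA 5'UTR luciferase fusion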
IEC-6 tox – counter-screen for KLF5 inhibitors: cytotoxicity in IEC-6 cells; hit rate 0.78% among 290,000; inhibition, % at 5 µM; IEC-6 cytotoxicity, luminescence viability
KLF5 inhibitor – inhibitors of KLF5 expression | hit rate 0.23% among 290,000 | inhibition, % at 5 µM | DLD-1 KLF5 promoter-luciferase reporter, luminescence | AID 1700;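 active = inhibition above a per-plate limit of that plate's mean compound inhibition plus 3 SD, cut at about 60% in these data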;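 note: higher means less KLF5 promoter-driven luciferase light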
BaF3 parental – counter-screen for JAK2V617F inhibitors: parental Ba/F3 viability inhibitors; CellTiter-Glo ATP luminescence; inhibition, % at 5.6 µM; hit rate 1.1% among 220,000; AID 1486;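 active = inhibition above a per-campaign cutoff, the mean inhibition of all tested compounds plus 3 SD, cut at about 27% in these data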
APP 5UTR inh – APP translation inhibition. inhibition, % at 2 µM. SH-SY5Y APP 5'UTR-luciferase reporter, luminescence. hit rate 0.82% among 190,000. AID 1285;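 active = inhibition above a set limit, derived from the sample mean plus 3 SD, cut at about 45% in these data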
Ba/F3 V617F tox – loss of viability in JAK2V617F-driven Ba/F3 cells | Ba/F3 EpoR-JAK2V617F viability, ATP luminescence | inhibition, % at 5.6 µM | hit rate 1.1% among 220,000;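 active = inhibition above the campaign mean plus 3 SD over all tested compounds, cut at about 24% in these data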;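 note: cytokine-independent growth of Ba/F3 cells driven by EpoR plus mutant JAK2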
IEC-6 cytotox cf – confirmation of cytotoxic compounds in rat IEC-6 intestinal epithelial cells | shares compounds with IEC-6 tox | IEC-6 rat intestinal epithelial viability, luminescence | inhibition, % at 5 µM | hit rate 63% among 1,900 | AID 1907
Hits are given with their value. Cut-off read from the data, not from the text of the source, unless noted: active = inhibition above about 22%; inactive = the rest.

`O=C(C#Cc1ccccc1)c1ccco1` gave aSyn UTR inh inactive, IEC-6 tox 101, KLF5 inhibitor inactive and IEC-6 cytotox cf 28.
`COc1ccc(C(NC(=O)c2c(F)c(F)c(F)c(F)c2F)c2ccccc2)cc1` (configuration not stated) gave aSyn UTR inh inactive, IEC-6 tox 27, KLF5 inhibitor inactive, BaF3 parental inactive, APP 5UTR inh inactive, Ba/F3 V617F tox inactive and IEC-6 cytotox cf inactive.
`CCOc1cc(/C=C(/NC(C)=O)C(=O)O)cc(Cl)c1OCc1ccc(Br)cc1` gave aSyn UTR inh inactive, IEC-6 tox 26, KLF5 inhibitor inactive, BaF3 parental inactive, Ba/F3 V617F tox inactive and IEC-6 cytotox cf inactive.
Screening CCCCOc1ccc(Br)cc1/C(C)=N/NC1=NCCN1 returned aSyn UTR inh 121, IEC-6 tox 83, KLF5 inhibitor inactive, BaF3 parental 75, APP 5UTR inh 96, Ba/F3 V617F tox 80 and IEC-6 cytotox cf 66.
NNC(=O)c1[nH]c(-c2ccccc2)cc1-c1ccccc1 was read as aSyn UTR inh inactive, IEC-6 tox 28, KLF5 inhibitor inactive and IEC-6 cytotox cf inactive.
For COc1ccc(/C=N\NC(=O)c2ccccc2F)cc1COc1ccc(F)cc1F the results were aSyn UTR inh inactive, IEC-6 tox 80, KLF5 inhibitor inactive and IEC-6 cytotox cf 62.
For CC1=NN(C(N)=S)C(=O)C1N=Nc1c(C)n(C)n(-c2ccccc2)c1=O (configuration not stated) the results were aSyn UTR inh inactive.
O=C(c1ccc(-n2cncn2)c([N+](=O)[O-])c1)N1CCN(S(=O)(=O)c2ccc(Cl)cc2)CC1 was read as aSyn UTR inh inactive, IEC-6 tox inactive and KLF5 inhibitor inactive.
`CCN1CCc2c(sc(NC(=O)c3ccc4ccccc4c3)c2C(N)=O)C1` gave aSyn UTR inh inactive, IEC-6 tox 45, KLF5 inhibitor inactive and IEC-6 cytotox cf inactive.
`Cc1nn(-c2ccccc2)c(N)c1N=Nc1ccccc1` gave aSyn UTR inh inactive, IEC-6 tox inactive, KLF5 inhibitor inactive, BaF3 parental inactive, APP 5UTR inh inactive and Ba/F3 V617F tox inactive.
`O=C(NC1CC2CCC(C1)N2Cc1ccccc1)c1ccccc1Br` (configuration not stated) gave aSyn UTR inh inactive, IEC-6 tox inactive and KLF5 inhibitor inactive.
O=C(NCc1ccccc1Cl)c1cc2c(s1)CS(=O)(=O)C2 was read as aSyn UTR inh inactive, IEC-6 tox inactive and KLF5 inhibitor inactive.
Screening CSCC[C@H](NC(=O)N1CCn2c1nc1ccccc12)C(=O)NCc1ccc(C)cc1 returned aSyn UTR inh inactive, IEC-6 tox inactive and KLF5 inhibitor inactive.
O=C(NCCc1ccccc1)c1cccnc1 was read as aSyn UTR inh inactive, IEC-6 tox inactive, KLF5 inhibitor inactive, BaF3 parental inactive, APP 5UTR inh inactive and Ba/F3 V617F tox inactive.
`O=C(N[C@@H](Cc1ccccc1)C(=O)NC1CC1)c1ccc(Cl)cc1` gave aSyn UTR inh inactive, IEC-6 tox inactive and KLF5 inhibitor inactive.
